FXN GAA850 act – increases GAA850 frataxin promoter reporter activity; HEK293 lucGAA850 FXN promoter luciferase reporter, 24 h; percent of 10 µM SAHA response; activation, % at 6 µM; 360,000 tested, 0.56% active; AID 540364;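 active means activation above the average of all compounds screened plus 3 SD, cutoff fixed separately per campaign, cut at about 7.5% in these data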;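 further: 0% = DMSO wells and 100% = 10 µM SAHA wells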
DAX1 inh – inhibitors of human orphan nuclear receptor DAX1 (NR0B1); AID 504766; HEK293 Gal4-DAX1 luciferase reporter, luminescence; inhibition, % at 6.75 µM; 340,000 tested, 0.99% active;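 active means inhibition above the mean over all tested compounds plus 3 SD, cut at about 4.2% in these data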;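 further: 0% = DAX1-transfected cells with DMSO and 100% = empty-vector control cells with DMSO; inhibition shows as a rise in luminescence from relieved DAX1 repression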
HSF1 inhib – HSF1 inhibition; NIH3T3-HGL HSE-luciferase, MG132-induced, luminescence 8 h; stronger effect = lower value; activity change, negative = inhibition, % at 7.5 µM (by protocol); 300,000 tested, 0.77% active; AID 2098;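 active means more than half of replicate wells show activity change below -50%, luminescence cut by over half; inconclusive means some wells, but at most half, below -50%; inactive means no replicate well below -50%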;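 further: luciferase reports HSF-1 transcriptional activity via heat shock element; 0% = median of DMSO wells and -100% = zero luminescence signal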
AHR act – activators of human aryl hydrocarbon receptor; P35869; AHR-responsive luciferase reporter cells, luminescence; activation, % at 5 µM; 320,000 tested, 2.5% active; in the data active means activation above about 47%;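 further: 0% = vehicle wells and 100% = reference agonist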
Target sequence (P35869 whole entry, looked up): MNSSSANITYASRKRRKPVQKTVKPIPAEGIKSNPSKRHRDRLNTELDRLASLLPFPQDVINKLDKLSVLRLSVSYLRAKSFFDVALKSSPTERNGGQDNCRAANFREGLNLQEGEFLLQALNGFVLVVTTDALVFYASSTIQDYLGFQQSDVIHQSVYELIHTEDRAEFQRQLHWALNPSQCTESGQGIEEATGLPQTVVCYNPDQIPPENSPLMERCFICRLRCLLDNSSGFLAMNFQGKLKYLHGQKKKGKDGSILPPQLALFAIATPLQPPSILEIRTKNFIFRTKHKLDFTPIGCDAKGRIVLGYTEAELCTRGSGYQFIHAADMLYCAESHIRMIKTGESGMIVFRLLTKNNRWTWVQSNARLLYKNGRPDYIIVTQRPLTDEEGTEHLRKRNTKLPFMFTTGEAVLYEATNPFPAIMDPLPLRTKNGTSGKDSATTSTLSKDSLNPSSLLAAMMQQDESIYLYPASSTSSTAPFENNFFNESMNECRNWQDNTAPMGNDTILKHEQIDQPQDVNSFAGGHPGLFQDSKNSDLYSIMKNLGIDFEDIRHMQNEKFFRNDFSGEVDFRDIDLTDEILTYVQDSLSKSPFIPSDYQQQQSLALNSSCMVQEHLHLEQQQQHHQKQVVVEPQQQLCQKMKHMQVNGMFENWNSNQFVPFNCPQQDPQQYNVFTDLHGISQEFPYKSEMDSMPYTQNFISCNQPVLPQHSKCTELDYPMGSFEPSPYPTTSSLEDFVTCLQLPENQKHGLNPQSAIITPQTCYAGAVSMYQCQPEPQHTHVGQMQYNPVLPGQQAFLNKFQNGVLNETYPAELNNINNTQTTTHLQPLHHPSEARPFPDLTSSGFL
HSF-1 act – increases HSF-1 driven luciferase reporter signal; 300,000 tested, 1.7% active; NIH3T3-HGL HSF-1 luciferase reporter, MG132, 8 h; 100% = twice DMSO control signal; activation, % at 9 µM;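 active means mean replicate activation of at least 50% with a set share of replicates each reaching 50%; inconclusive means only one of those two conditions met; inactive means mean below 50% and too few replicates reaching it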;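 further: 0% = median of the neutral control wells and 100% = twice that signal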
Active calls of the source: *; ? = inconclusive; · = no result given. The list is not random: actives were taken first. Their share in the collection is about 5.4%.

SMILES	FXN GAA850 act	DAX1 inh	HSF1 inhib	AHR act	HSF-1 act
Cc1ccc2[nH]c(=O)c3cc(C(=O)N4CCN(C(=O)c5ccco5)CC4)sc3c2c1	1.3	0.2	2.0	78.2*	-11.8
COc1ccc(C2(C)NC(=O)N(CC(=O)NC(C)c3ccc(CC(C)C)cc3)C2=O)cc1 (centres undefined)	-1.3	-0.4	-2.2	0.1	-8.4
CCc1ccc(CN(C)C(=O)CCc2nc3ccccc3n(-c3ccc(OC)cc3)c2=O)cc1	-2.9	-1.0	41.4	-1.5	70.3*
CCOc1ccc2oc(C(=O)NNC(=O)c3ccccc3O)c(C)c2c1	2.7	1.6	6.7	12.0	6.7
Nc1ccc(-c2nc3ccccc3[nH]2)cc1	-2.4	3.1	24.1	17.1	29.4
COc1cc(OC)cc(-c2c(-c3cccs3)c3cc(-c4ccc(OCc5ccccc5)cc4)ccc3n2C)c1	-0.5	3.8	·	0.9	·
O=S1(=O)N[C@H](c2ccccc2)C[C@H](c2ccc(C(F)(F)F)cc2)O1	-0.2	-0.2	-56.4*	2.8	-66.7
CC(=O)Nc1cccc(Oc2nc(NC(C)C)nc3cc(-c4ccccc4)sc23)c1	0.2	·	·	·	·
Clc1ccc2oc(-c3cccnc3)nc2c1	5.4	2.0	16.3	4.3	22.4
COc1ccc(C2N(c3cc(Cl)ccc3OC)C(=O)C3CCCN32)cc1OC (centres undefined)	-1.0	1.7	-0.1	-1.0	-6.6
O=C(NCC1COc2ccccc2O1)c1ccc(NC(=O)c2ccco2)cc1 (centres undefined)	0.6	0.2	0.4	5.7	9.7
Cc1nc2sc(C(=O)Nc3ccccc3)c(N)c2c(C)c1[N+](=O)[O-]	4.5	6.9*	15.4	29.0	31.6
CNC(=S)NNC(=O)c1oc2nc(-c3ccccc3)cc(C)c2c1N	2.4	1.8	-2.2	56.2*	2.9
COc1ccc(/C(C)=N/NC(=O)Cn2nc([N+](=O)[O-])cc2C)cc1	0.1	4.5*	-1.5	5.0	-5.7
Nc1ccn(C2OC(COP(=O)(O)O)C(O)C2O)c(=O)n1 (centres undefined)	-3.8	-3.4	·	·	·
O=C(Nc1ccccc1C(=O)OCC(=O)c1c[nH]c2ccccc12)c1ccco1	0.4	-1.2	71.1	13.9	104.9*
COc1ccc(NC(=O)c2ccc3ccccc3c2)cc1	3.7	0.5	10.8	57.8*	62.4*
COc1ccccc1N1Cc2ccc(OC)c(OC)c2C1=O	-1.5	0.7	1.0	2.9	-1.4
O=C(Nc1cccc2ncccc12)c1ccc(Cl)cc1	1.5	2.5	-4.1	65.4*	-6.1
Cc1ccc(SCCCCN2CCOCC2)cc1	0.3	-0.1	112.8	2.5	141.1*
COCCCN(Cc1ccco1)C(=O)Cn1ncc2c([nH]c3ccccc32)c1=O	-0.7	-0.3	4.6	1.1	-6.6
O=C(Nc1nnc(C(F)(F)F)s1)c1cccnc1	0.7	1.2	·	7.4	·
O=c1oc2ccccc2nc1/C=C(\O)c1ccccc1	4.5	·	1.8	33.0	2.8
COc1ccc(N2C(=O)C(F)(F)C2c2ccc(C)cc2)cc1OC (centres undefined)	0.3	0.8	-1.5	-0.2	-16.6
CCc1nc(N2CCCCC2C)c2oc3ccccc3c2n1 (centres undefined)	-1.9	1.2	-2.5	48.3*	-0.6
SMILES	FXN GAA850 act	DAX1 inh	HSF1 inhib	AHR act	HSF-1 act
CCCc1c(C(=O)N/N=C(\C)c2ccccn2)nnn1-c1nonc1N	-0.1	3.7	·	·	·
O=S1(=O)CCOC(CO)CN1Cc1ccc(Cl)c(Cl)c1 (centres undefined)	0.5	-0.9	·	·	·
Cc1ccccc1-c1noc(-c2ccc(Cl)cc2)n1	1.3	-0.1	9.4	33.1	31.8
CN(C)c1nc(-c2cn(CCC#N)c3ccccc23)cs1	1.9	1.1	-15.2	61.7*	-5.9
COc1ccc(OC)c(Nc2nc3ccc(C)cc3n3cnnc23)c1	-0.7	-0.8	19.4	22.2	74.2*
CCN1C(=O)C(=CC=CN(C)c2ccccc2)SC1=S	2.7	4.7*	·	·	·
COCc1cc(OC)nc(-c2csc(C)n2)n1	-0.1	6.4*	·	0.0	·
CC(c1ccccc1)n1c(-c2cccs2)nc2c(c(=O)c3ccccc3n2C)c1=O (centres undefined)	0.1	·	-0.2	1.8	-0.8
Cc1ccc(C(=O)NC(=S)N2CCN(C(=O)OC(C)(C)C)CC2)cc1Br	0.9	-0.9	-1.1	-0.6	-18.2
CCOC(=O)C(CCCCCCC(NC(C)=O)(C(=O)OCC)C(=O)OCC)(NC(C)=O)C(=O)OCC	2.4	4.7*	-10.1	-0.5	0.0
COc1cccc(C(=O)Nc2ccc3c(C)cc(=O)oc3c2)c1	4.8	1.4	62.4	·	107.8*
C=CCSc1n[nH]c2nc3c(c(=O)n12)C1(CCCC1)Cc1ccccc1-3	-1.7	-0.9	·	59.0*	·
C=CCNC(=O)CSc1nnc(C(CC)N(C)C)n1C1CCCCC1 (centres undefined)	0.0	1.6	25.3	1.7	67.3*
Cc1nn(-c2ccccc2)c(N)c1N=Nc1ccc2ccccc2c1	4.6	1.8	41.0	154.7*	78.4*
Cc1ccc(NC(=O)c2ccc(Cl)c(S(=O)(=O)NCc3ccco3)c2)c(O)c1	1.4	1.6	·	56.3*	·
Cc1ncsc1CCC(=O)N1CCCC(Nc2ccc(F)c(F)c2)C1 (centres undefined)	0.5	0.1	0.0	-2.4	-20.0
CC1CCN(c2ccc(C(=O)NCc3cccs3)cn2)CC1	1.9	1.2	38.5	-1.4	51.9*
Cc1c(Cl)ccc(S(=O)(=O)NCCCn2ccnc2)c1Cl	-0.5	-1.3	-4.9	35.0	-5.1
CCOC(=O)C1=C(COC(=O)COc2ccccc2C#N)NC(=O)NC1C (centres undefined)	2.0	-1.1	-3.3	6.1	-13.1
O=C(NC1CCCC1)c1cc(=O)[nH]c2ccccc12	2.9	0.0	20.8	1.7	42.8
Cc1ccc(S(=O)(=O)N/N=C/c2c(C)nn(-c3ccccc3)c2C)cc1	0.1	0.9	-53.7*	5.8	-64.8
COc1cccc(CNC(=O)CCC(=O)N2CCOCC2)c1	-0.1	1.9	·	0.3	·
CCc1ccc(NC(=O)CSc2nnnn2-c2cccnc2)cc1	-0.6	0.8	-8.5	62.7*	0.0
C=CCn1c(SCC(=O)NCCCC)nc2scc(-c3ccco3)c2c1=O	2.1	-0.4	32.1	-0.1	10.0
COc1cccc(NC(=O)Nc2nnc(Cc3ccccc3F)s2)c1	1.2	-0.3	-67.5*	14.0	-74.1
SMILES	FXN GAA850 act	DAX1 inh	HSF1 inhib	AHR act	HSF-1 act
NC(=O)c1ccccc1N/C=C/C(=O)c1ccc(F)cc1	3.9	1.4	19.4	·	40.7
COc1ccccc1C(=O)Nc1ccc2ccccc2c1	6.7	3.4	40.0	56.4*	65.6*
COc1ccc(NC(=O)C2Cc3c(-c4ccc(NC(C)=O)cc4)ccnc3O2)cn1 (centres undefined)	-4.1	·	·	·	·
COc1ccccc1CNS(=O)(=O)c1cccs1	1.2	5.8*	-2.2	2.3	15.2
Cc1ccc(NC2CCCN(C(=O)CCc3scnc3C)C2)cc1C (centres undefined)	0.1	-0.7	8.6	50.2*	34.6
CCOc1ccc(N(CC(=O)NC2CCCCC2)C(=O)CCC(=O)Nc2cc(C)ccn2)cc1	1.2	1.4	4.8	-2.1	20.4
Cc1cc(=O)n2[nH]c(Nc3cccc(Cl)c3)nc2n1	0.9	0.7	-3.4	21.5	22.7
COc1cccc(NC(=O)C(=O)NCCC2CCCCN2S(=O)(=O)c2ccccc2)c1 (centres undefined)	2.9	-1.2	19.8	2.0	32.2

Screens: PubChem BioAssay, several laboratories
